# Assay results reported in PubChem BioAssay (EPA / NIEHS).
# Records with an inconclusive call do not appear. The source made the active and inactive calls. Rule for the calls: active = hit-call score of the fitted dose curve at least 0.9, where 1 is the maximum; inconclusive = response in the unintended direction; inactive = score below 0.9.
# Experiments:
# [1] = TOX21_p53_BLA_p2_viability: Viability Assessment in the Tox21 HCT-116 p53 Agonism Beta-lactamase Assay, Phase 2 (AID 2283591);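 note: actives lower the ATP signal meaning cytotoxicity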
# In short: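 HCT-116 p53-bla cells (4000/well) rested 5 h at 37C, then received compounds in DMSO (217-fold dilution) for 16 h at 37C, 5% CO2. After the CCF4 read, CellTiter-Glo was added; ATP luminescence was read after 30 min at room temperature.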
# [2] = molecular target: Cellular tumor antigen p53 (Homo sapiens) (UniProt P04637); test: TOX21_p53_BLA_p2_ratio: Tox21 HCT-116 p53 Agonism Beta-lactamase Assay, Ratio, Phase 2 (AID 2283592)
# Cellular tumor antigen p53 (Homo sapiens), sequence (P04637 whole entry, looked up): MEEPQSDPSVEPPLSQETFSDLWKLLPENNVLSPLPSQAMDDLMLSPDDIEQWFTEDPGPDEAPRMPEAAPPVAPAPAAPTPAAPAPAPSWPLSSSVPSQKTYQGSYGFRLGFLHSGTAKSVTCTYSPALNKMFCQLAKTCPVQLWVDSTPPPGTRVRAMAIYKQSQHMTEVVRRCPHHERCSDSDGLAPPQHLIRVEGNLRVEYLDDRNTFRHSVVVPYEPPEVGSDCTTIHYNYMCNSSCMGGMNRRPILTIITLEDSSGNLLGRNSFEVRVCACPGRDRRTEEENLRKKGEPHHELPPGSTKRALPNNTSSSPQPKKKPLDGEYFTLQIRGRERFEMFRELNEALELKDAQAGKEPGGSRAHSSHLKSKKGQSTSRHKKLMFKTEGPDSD
# In short: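 First, HCT116 reporter cells settle for 5 h at 37C. Next, DMSO compound solutions are pinned in (217-fold dilution) and left 16 h. Finally, CCF4-AM substrate is loaded 2 h at room temperature and the 460/530 nm ratio read.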
# [3] = TOX21_p53_BLA_p3_viability: Viability Assessment in the Tox21 HCT-116 p53 Agonism Beta-lactamase Assay, Phase 3 (AID 2283593);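 note: cells exposed to compound for 16 h before reading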
# In short: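 HCT-116 cells (4000/well) rested 5 h at 37C, then got DMSO compounds by pin tool (217-fold dilution) for 16 h at 37C, 5% CO2. After the bla read, CellTiter-Glo was added and luminescence read at 30 min, room temperature.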
# [4] = TOX21_p53_BLA_p4_viability: Viability Assessment in the Tox21 HCT-116 p53 Agonism Beta-lactamase Assay, Phase 4 (AID 2283597);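 note: hits lower the luminescence signal meaning cytotoxicity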
# In short: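 4000 HCT116 cells per well; 5 h attachment; compounds from DMSO, 217-fold dilution; 16 h at 37C. Then CCF4-AM, 2 h RT, followed by CellTiter-Glo, 30 min RT, luminescence. Decrease = cytotoxicity.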
# [5] = molecular target: Cellular tumor antigen p53 (Homo sapiens) (UniProt P04637); test: TOX21_p53_BLA_p5_ratio: Tox21 HCT-116 p53 Agonism Beta-lactamase Assay, Ratio, Phase 5 (AID 2283599)
# In short: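 HCT-116 cells carrying a p53-inducible beta-lactamase reporter were seeded at 4000 cells/well and dosed after 5 h with compound in DMSO (217-fold dilution). After 16 h at 37C, CCF4-AM substrate was added for 2 h, and the 460/530 nm emission ratio was scored as gain-of-signal versus DMSO.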
# [6] = TOX21_p53_BLA_p5_viability: Viability Assessment in the Tox21 HCT-116 p53 Agonism Beta-lactamase Assay, Phase 5 (AID 2283600)
# In short: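 Decreased CellTiter-Glo luminescence denotes lost viability. Exposure: 16 h at 37C, 5% CO2, with compounds from DMSO stocks diluted 217-fold in wells of 4000 cells.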
# [7] = molecular target: Cellular tumor antigen p53 (Homo sapiens) (UniProt P04637); test: TOX21_p53_BLA_p4_ratio: Tox21 HCT-116 p53 Agonism Beta-lactamase Assay, Ratio, Phase 4 (AID 2283601)
# In short: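 HCT116 cells carrying an inducible beta-lactamase reporter were plated at 4000 cells/well, rested 5 h, then exposed to compounds in DMSO (217-fold dilution) for 16 h at 37C. CCF4-AM substrate was loaded 2 h at room temperature; 460/530 nm emission ratio scored gain-of-signal versus DMSO.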
structure (smiles),measurement,setting,value
Cc1cc(-c2ccc(N=Nc3ccc4c(S(=O)(=O)O)cc(S(=O)(=O)O)c(N)c4c3O)c(C)c2)ccc1N=Nc1ccc2c(S(=O)(=O)O)cc(S(=O)(=O)O)c(N)c2c1O,outcome,[1],inactive
same,outcome,[2],inactive
same,outcome,[3],inactive
same,outcome,[4],inactive
same,outcome,[5],inactive
same,outcome,[6],inactive
same,outcome,[7],inactive
On1nnc2ccccc21,outcome,[1],inactive
same,outcome,[2],inactive
same,outcome,[3],inactive
same,outcome,[4],inactive
same,outcome,[5],inactive
same,outcome,[6],inactive
same,outcome,[7],inactive
NCCCC[C@H](NC(=O)[C@@H]1CCCN1C(=O)[C@@H]1CSSC[C@H](N)C(=O)N[C@@H](Cc2ccccc2)C(=O)N[C@@H](Cc2ccccc2)C(=O)N[C@@H](CCC(N)=O)C(=O)N[C@@H](CC(N)=O)C(=O)N1)C(=O)NCC(N)=O,outcome,[1],inactive
same,outcome,[2],inactive
same,outcome,[3],inactive
same,outcome,[4],inactive
same,outcome,[5],inactive
same,outcome,[6],inactive
same,outcome,[7],inactive
O[C@@H](c1cc(C(F)(F)F)nc2c(C(F)(F)F)cccc12)[C@H]1CCCCN1,AC50,[1],32.7 µM (active)
same,AC50,[2],28.9 µM (active)
same,AC50,[3],34 µM (active)
same,AC50,[4],24.6 µM (active)
same,AC50,[5],42.9 µM (active)
same,AC50,[6],22 µM (active)
same,AC50,[7],39.6 µM (active)
CC12CCC(C[N+](C)(CCC[N+](C)(C)C)C1)C2(C)C (stereo not given),outcome,[1],inactive
same,outcome,[2],inactive
same,outcome,[3],inactive
same,outcome,[4],inactive
same,outcome,[5],inactive
same,outcome,[6],inactive
same,outcome,[7],inactive
O=C(c1ccc(O)cc1)c1ccc(O)c(O)c1O,outcome,[1],inactive
same,outcome,[2],inactive
same,outcome,[3],inactive
same,outcome,[4],inactive
same,outcome,[5],inactive
same,outcome,[6],inactive
same,outcome,[7],inactive
CCOC(=O)c1cnc2c(cnn2CC)c1NN=C(C)C,outcome,[1],inactive
same,outcome,[2],inactive
same,outcome,[3],inactive
same,outcome,[4],inactive
same,outcome,[5],inactive
same,outcome,[6],inactive
same,outcome,[7],inactive
CCOc1ccc(N=Nc2ccc(N)cc2N)cc1,outcome,[1],inactive
same,outcome,[2],inactive
same,outcome,[3],inactive
same,outcome,[4],inactive
same,outcome,[5],inactive
same,outcome,[6],inactive
same,outcome,[7],inactive
CC(=O)NO,outcome,[1],inactive
same,outcome,[2],inactive
same,outcome,[3],inactive
same,outcome,[4],inactive
same,outcome,[5],inactive
same,outcome,[6],inactive
same,outcome,[7],inactive
O=C1c2ccccc2Cc2ccccc21,outcome,[1],inactive
same,outcome,[2],inactive
same,outcome,[3],inactive
same,outcome,[4],inactive
same,outcome,[5],inactive
same,outcome,[6],inactive
same,outcome,[7],inactive
c1ccc(CNCCNCc2ccccc2)cc1,outcome,[1],inactive
same,outcome,[2],inactive
same,outcome,[3],inactive
same,outcome,[4],inactive
same,outcome,[5],inactive
same,outcome,[6],inactive
same,outcome,[7],inactive
Nc1nc(-c2ccccc2)c(Br)c(=O)[nH]1,outcome,[1],inactive
same,outcome,[2],inactive
same,outcome,[3],inactive
same,outcome,[4],inactive
same,outcome,[5],inactive
same,outcome,[6],inactive
same,outcome,[7],inactive
CN(C)C/C=C(/c1ccc(Br)cc1)c1cccnc1,outcome,[1],inactive
same,outcome,[2],inactive
same,outcome,[3],inactive
same,outcome,[4],inactive
same,outcome,[5],inactive
same,outcome,[6],inactive
same,outcome,[7],inactive
CC1=C(C(=O)OC(C)C)C(c2cccc([N+](=O)[O-])c2)C(C(=O)OC2CN(C(c3ccccc3)c3ccccc3)C2)=C(N)N1 (stereo not given),AC50,[1],10.3 µM (active)
same,AC50,[2],18.3 µM (active)
same,AC50,[3],9.2 µM (active)
same,AC50,[4],34.2 µM (active)
same,AC50,[5],43.6 µM (active)
same,AC50,[6],38 µM (active)
same,AC50,[7],43.5 µM (active)
CC(C)N1CCN(c2ccc(OC[C@H]3CO[C@](Cn4cncn4)(c4ccc(Cl)cc4Cl)O3)cc2)CC1,outcome,[1],inactive
same,outcome,[2],inactive
same,outcome,[3],inactive
same,AC50,[4],10.3 µM (active)
same,outcome,[5],inactive
same,outcome,[6],inactive
same,outcome,[7],inactive
C=Cc1ccccc1,outcome,[1],inactive
same,outcome,[2],inactive
same,outcome,[3],inactive
same,outcome,[4],inactive
same,outcome,[5],inactive
same,outcome,[6],inactive
same,outcome,[7],inactive
O=C(O)c1ccc(OCCCOc2ccc(C(=O)O)cc2)cc1,outcome,[1],inactive
same,outcome,[2],inactive
same,outcome,[3],inactive
same,outcome,[4],inactive
same,outcome,[5],inactive
same,outcome,[6],inactive
same,outcome,[7],inactive
Cc1c(O)c(=O)ccn1C,outcome,[1],inactive
same,outcome,[2],inactive
same,outcome,[3],inactive
same,outcome,[4],inactive
same,outcome,[5],inactive
same,outcome,[6],inactive
same,outcome,[7],inactive
O=C1c2ccccc2C(=O)N1CCl,outcome,[1],inactive
same,outcome,[2],inactive
same,outcome,[3],inactive
same,outcome,[4],inactive
same,outcome,[5],inactive
same,outcome,[6],inactive
same,outcome,[7],inactive
O=C(O[C@H]1CN2CCC1CC2)N1CCc2ccccc2[C@@H]1c1ccccc1,outcome,[1],inactive
same,outcome,[2],inactive
same,outcome,[3],inactive
same,outcome,[4],inactive
same,outcome,[5],inactive
same,outcome,[6],inactive
same,outcome,[7],inactive
NC(=O)Nc1ccc(Cl)c(Cl)c1,outcome,[1],inactive
same,outcome,[2],inactive
same,outcome,[3],inactive
same,outcome,[4],inactive
same,outcome,[5],inactive
same,outcome,[6],inactive
same,outcome,[7],inactive
CC(C(=O)O)c1ccc(C(=O)c2ccccc2)s1 (stereo not given),outcome,[1],inactive
same,outcome,[2],inactive
same,outcome,[3],inactive
same,outcome,[4],inactive
same,outcome,[5],inactive
same,outcome,[6],inactive
same,outcome,[7],inactive
CC(=O)Nc1cccc(O)c1,outcome,[1],inactive
same,outcome,[2],inactive
same,outcome,[3],inactive
same,outcome,[4],inactive
same,outcome,[5],inactive
same,outcome,[6],inactive
same,outcome,[7],inactive
CCCC[P+](C)(CCCC)CCCC,outcome,[1],inactive
same,outcome,[2],inactive
same,outcome,[3],inactive
same,outcome,[4],inactive
same,outcome,[5],inactive
same,outcome,[6],inactive
same,outcome,[7],inactive
CC(C)=CCC/C(C)=C/CC/C(C)=C/CC/C=C(\C)CC/C=C(\C)CCC=C(C)C,outcome,[1],inactive
same,outcome,[2],inactive
same,outcome,[3],inactive
same,outcome,[4],inactive
same,outcome,[6],inactive
same,outcome,[7],inactive
CCN1CCN(c2cc(-c3ccc(F)cc3)c3c(n2)CCCCCC3)CC1,outcome,[1],inactive
same,outcome,[2],inactive
same,outcome,[3],inactive
same,outcome,[4],inactive
same,outcome,[6],inactive
same,outcome,[7],inactive
